# Source: PubChem
# Rows were chosen to be rich in hits. Some 18% of all compounds tested hit in one or more screens of this group.
# RORg inh: qHTS for inhibitors of ROR gamma transcriptional activity; Nuclear receptor ROR-gamma (Mus musculus), P51450; Drosophila S2 Gal4-RORgamma UAS-luciferase reporter, 20 h; Potency, µM (titrated, usually from 53.6 µM), inactives show top-dose activity change, negative = inhibition, usual class: inhibitors; actives 5.4% (n = 310,000); AID 2551, 2010; also: potency is read from the fitted curve at half-maximal effect; nearly all actives have a fitted effect of over 60% in size
# Target sequence (P51450 whole entry, looked up, the tested form may be a part): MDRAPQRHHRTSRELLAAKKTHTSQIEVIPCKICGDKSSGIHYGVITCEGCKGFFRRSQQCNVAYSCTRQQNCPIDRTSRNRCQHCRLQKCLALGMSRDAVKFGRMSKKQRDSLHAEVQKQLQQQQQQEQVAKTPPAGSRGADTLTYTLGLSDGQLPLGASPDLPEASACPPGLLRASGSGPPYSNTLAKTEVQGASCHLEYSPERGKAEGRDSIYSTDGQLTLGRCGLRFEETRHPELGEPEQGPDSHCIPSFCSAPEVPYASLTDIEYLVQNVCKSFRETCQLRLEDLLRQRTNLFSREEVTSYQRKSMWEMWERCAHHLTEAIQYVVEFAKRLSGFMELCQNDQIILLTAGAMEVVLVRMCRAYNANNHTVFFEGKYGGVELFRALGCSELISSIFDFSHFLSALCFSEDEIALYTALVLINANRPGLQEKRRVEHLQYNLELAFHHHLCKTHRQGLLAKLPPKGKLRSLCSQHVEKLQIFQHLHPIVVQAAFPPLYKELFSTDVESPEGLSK
#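 Luciferase reporter read in Schneider cells carrying Gal4-RORγ (mouse) and UAS-Photinus luciferase; cells given compound 1 h before 700 uM copper sulfate induction, then incubated 20 h at ambient temperature.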
# LDHA inh: qHTS assay for inhibitors of human lactate dehydrogenase | AID 1347041, 2019 | activity change, % (values are at about 110 or 230 µM) | L-lactate dehydrogenase A chain (Homo sapiens), P00338 | actives 0.15% (n = 480,000) | purified LDHA, NADH/diaphorase-resazurin fluorescence; hits give low values; in the data active = activity change below about -30%; inconclusive = mostly about -25% to -30%;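 also: plate controls were DMSO wells for no effect and wells without enzyme for full effect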
#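 Human LDH5 (2 nM) was incubated with 0.06 mM NADH and 0.2 mM pyruvate for 5 min at room temperature in Tris pH 7.4. Remaining NADH was coupled through diaphorase/resazurin, and resorufin fluorescence was read at 0 and 20 min.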
# IL-1B inflam inh: qHTS for Inhibitors of Inflammasome Signaling: IL-1-beta AlphaLISA Primary Screen | THP-1 LPS/ATP IL-1B secretion, AlphaLISA, 16 h; hits give low values | activity change, % at 57.5 µM | actives 4.7% (n = 360,000) | AID 743279, 2014; in the data active = activity change below about -50%; inconclusive = mostly about -30% to -49%
#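 THP-1 cells pretreated 1 hr with compounds (up to 57.5 uM final), then stimulated with LPS (250 ng/mL final) plus ATP (1.25 mM final); secreted IL-1B measured by AlphaLISA after 16 hr, decreased signal indicating inhibition.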
# DT40 TDP1 no CPT: qHTS for Inhibitors of human tyrosyl-DNA phosphodiesterase 1 (TDP1): qHTS in cells in absence of CPT | Potency, µM (doses to about 46.2 µM), for the others: at the highest dose activity change, negative = growth inhibition, usual class: inhibitors | actives 15% (n = 420,000) | DT40 Tdp1-/- hTDP1 cells, no CPT, ATP luminescence, 48 h | AID 686978, 2013; also: potency is read from the fitted curve at half-maximal effect; nearly all actives have a fitted effect of over 55% in size
#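 No-CPT arm: Tdp1-/-;hTDP1 DT40 cells (400/well) plus compounds, incubated ≥48 hr at 37 °C. Readout CellTiter-Glo luminescence.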
# TDP1 cell CPT: qHTS for Inhibitors of human tyrosyl-DNA phosphodiesterase 1 (TDP1): qHTS in cells in presence of CPT. Potency, µM (top dose mostly 46.2 µM), without a hit: at the highest dose activity change, negative = growth inhibition, hits mostly inhibitors. chicken DT40 Tdp1-/-;hTDP1 cells + 20 nM CPT, ATP luminescence, 48 h. actives 12% (n = 420,000); also: potency is read from the fitted curve at half-maximal effect; nearly all actives have a fitted effect of over 55% in size
#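 Chicken DT40 Tdp1-/- cells complemented with human TDP1, 400 cells/well, exposed to compounds plus 20 nM camptothecin for at least 48 h at 37 C; viability read as ATP content by CellTiter-Glo luminescence.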
# VP16 counter: VP16 counterscreen qHTS for inhibitors of ROR gamma transcriptional activity | Drosophila S2 Gal4-VP16 UAS-luciferase, luminescence, 20 h | Potency, µM (series often up to 53.6 µM), without a hit: top-dose activity, negative = inhibition, usual class: inhibitors | actives 3.5% (n = 310,000) | AID 2546, 2010;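 also: Gal4-VP16 expression switched on by copper sulfate through the metallothionein promoter; potency is read from the fitted curve at half-maximal effect; nearly all actives have a fitted effect of over 50% in size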
# An asterisk follows results filed as active; ? = inconclusive; / = not tested or not shown; [ ] = another dose, or the depositor's remark. Unless noted, calls follow the shape of the dose curve; as a rule, active = well fitted curve in the direction sought with a large enough effect; inconclusive = small, poorly fitted or top-dose-only effect, or another doubt; inactive = no such curve, though single readings can be large; an effect the other way counts as inactive or inconclusive. Unless noted, % is scaled to controls: 0 for no effect and ±100 for the full control effect.
SMILES,RORg inh,LDHA inh,IL-1B inflam inh,DT40 TDP1 no CPT,TDP1 cell CPT,VP16 counter
CC(=O)Nc1ccc(-c2nc3cc(C(C)C)ccc3o2)cc1,/,0.3,/,/,/,/
FC(F)(F)c1cccc(-c2nnc(-c3ccccc3)c(N3CCOCC3)n2)c1,10.9%,-0.4,-25.6,16.4µM*,18.4µM*,0.7%
CCN(CC)S(=O)(=O)c1ccc(C)c(NC(=S)NC2CCCCC2)c1,10µM*,-2.7,24.1,14.6µM*,?,?
Cc1cscc1-c1cc2nc(NCCCN(C)C)n(C)c(=O)c2s1,/,3.2,?,?,16.4µM*,/
CCOC(=O)C1=C(C)N(C)C(=S)NC1c1ccccc1 (stereo unspecified),6.31µM*,-0.2,21.9,?,9.2%,8.91µM*
Cc1c(C)n(CCN2CCOCC2)c2ncn3nc(-c4ccccc4Br)nc3c12,/,-6.4,/,/,/,/
CN(C)NC(=S)Nc1ccc2nc(-c3ccccn3)c(-c3ccccn3)nc2c1,12.6µM*,10.0,-9.8,-9.2%,18.4%,15.8µM*
Cc1ccsc1/C=N/NC(=O)c1sccc1C,7.94µM*,-1.2,4.6,?,?,?
Cc1ccc(CSc2nc3cccnc3n2Cc2ccc(C(=O)NCc3cccs3)cc2)cc1,/,-9.6,/,-3.0%,-28.3%,/
C=CCNC(=O)NC(=O)CN(C)c1ccc2ccccc2c1,/,24.6,/,/,/,/
N#Cc1cn(-c2ccccc2)nc1-c1cc2ccccc2oc1=O,15.6%,-3.3,-3.2,16.4µM*,?,12.4%
COCCNc1nc2c(c(=O)n(C)c(=O)n2C)n1CCOC,/,1.6,/,/,/,/
CCOC(=O)C1CCCN(Cc2ccc(O)c(OC)c2)C1 (stereo unspecified),-0.5%,0.0,4.9,-2.0%,-9.8%,-3.9%
O=C(c1cc(-c2ccccc2)n[nH]1)N1CCN(C(=O)c2ccc(Br)o2)CC1,/,-12.0,/,/,/,/
C[C@@]12C(=O)OC(=O)[C@]1(C)[C@H]1CC[C@@H]2O1,-13.0%[2.98 µM],/,/,/,/,5.01µM*
CCN(CC)S(=O)(=O)NCc1ccccc1Cn1cccn1,/,-0.2,/,/,/,/
Cc1cc(N2CCN(C)CC2)nc2ccc(NC(=S)NCCN3CCc4ccccc4C3)cc12,?,-1.0,-1.4,?,?,?
Cc1ccccc1N=C1CCCc2ccccc21,/,3.3,/,/,/,/
CCOC(=O)C1CCCN(CC(=O)c2cc(C)n(C3CCS(=O)(=O)C3)c2C)C1 (stereo unspecified),/,5.0,/,/,/,/
CCc1cccc(NC(=O)COC(=O)c2ccc(C3Nc4ccccc4S(=O)(=O)N3)cc2)c1 (stereo unspecified),/,-2.7,/,/,/,/
Cc1cc(Nc2cccc([N+](=O)[O-])c2)nc2ccccc12,/,4.1,/,/,/,/
Fc1cccc(/C=N/Nc2cc(C(F)(F)F)ccc2Cl)c1,/,6.1,/,/,/,/
O=C(CSc1nnc(-c2ccc(S(=O)(=O)N3CCCCCC3)cc2)o1)c1ccc(Cl)cc1,/,-12.0,/,/,/,/
COc1ccccc1COCC(O)CN(CC(O)COCc1ccccc1OC)C12CC3CC(CC(C3)C1)C2 (stereo unspecified),/,8.5,/,/,/,/
COc1c(Cl)cc(C(=O)N(Cc2ccc(C)o2)C2CCS(=O)(=O)C2)cc1Cl (stereo unspecified),/,-0.9,/,23.1µM*,?,/
SMILES,RORg inh,LDHA inh,IL-1B inflam inh,DT40 TDP1 no CPT,TDP1 cell CPT,VP16 counter
Clc1cccc(-c2noc3ncnc(NC4CCCCC4)c23)c1,/,2.5,/,25.9µM*,20.6µM*,/
Cc1ccc2nc(-c3ccc(C#N)cc3)c(Cc3ccccc3C(F)(F)F)n2c1,/,0.3,-9.2,?,23.1µM*,/
Cc1ccc(CCNC(=O)C2CCCN(c3ncnc4c3nc3n4CCCCC3)C2)cc1 (stereo unspecified),2.5%,-5.4,15.9,-19.3%,?,13.0%
CC(=O)Nc1cc(C(F)(F)F)ccc1OCCOc1ccccc1,/,-0.1,-9.9,16.4µM*,?,/
C/C(=N\NC(=O)c1cc(-c2ccccc2C)nc2ccccc12)c1cccnc1,?,-3.7,-3.8,?,?,-9.0%
C[C@@H]1CC[C@H](O)/C=C/C(=O)O[C@H](C)CC[C@H](O)/C=C/C(=O)O1,?,0.6,-4.4,5.17µM*,5.17µM*,6.31µM*
NNc1nc2c(F)cc(F)cc2s1,?,7.6,-24.5,23.1µM*,?,17.8µM*
Cc1cc(C)nc(-n2nc(C)c3c2NC(=O)CC3c2cc(F)ccc2F)n1 (stereo unspecified),/,-1.1,/,23.1µM*,?,/
COc1ccc(C2C3=C(CC(C)(C)CC3=O)Nc3ccccc3N2C(=O)C(F)(F)F)cc1OC (stereo unspecified),/,-0.2,/,/,/,/
COc1ccc(NC(=O)COc2ccc(S(=O)(=O)NC3CCCCC3)cc2)cc1OC,/,-1.4,/,20.6µM*,?,/
CC(=O)Nc1ccc(Nc2cc(C)nc3c(-c4ccccc4)c(C)nn23)cc1,?,-1.7,-9.7,?,?,?
CCCCN(C(=O)CCC(=O)Nc1cc(C)on1)C(C(=O)NC1CCCC1)c1ccc(OCC)cc1 (stereo unspecified),11.0%,-7.3,-15.7,16.4µM*,?,-4.5%
COc1cccc(C(=O)Nc2ccc(N3CCN(Cc4ccccc4)CC3)cc2)c1,-12.1%,-5.1,?,?,?,13.6%
COc1ccc(CCNC(=O)c2ccnc(C(C)(C)C)c2)cc1OC,/,-7.7,17.2,?,4.0%,/
CS(=O)(=O)c1ccc(C(=O)Nc2nc(-c3ccco3)c(-c3ccco3)s2)cc1,/,6.0,?,20.6µM*,?,/
Cc1cccc(C)c1NC(=O)c1nc(SC(C)C)ncc1Cl,/,-1.2,/,?,18.4µM*,/
COc1cc(NCC2COc3c(ccc(OC)c3OC)C2=O)c([N+](=O)[O-])cc1OC (stereo unspecified),/,13.3,-8.6,18.4µM*,18.4µM*,/
COc1ccc2nc(N=Nc3c(O)ccc4ccccc34)sc2c1,1µM*,/,/,/,/,4.47µM*
CCn1c(SCC(=O)NCC2CCCO2)nnc1-c1ccc(Cl)cc1 (stereo unspecified),1.4%,-2.2,22.3,5.3%,6.0%,8.5%
O=C(/C=C/c1ccccc1)OCCCc1ccccc1,/,-8.8,/,/,/,/
